In PubChem BioAssay (NCI):
Values joined by “and” are separate entries in the source; they are usually repeats but may differ in a detail not shown here. Identical values can stand only once. This is part of a sample that, as a whole, favours compounds with a hit. Of some 83,000 tested, about 20% had one in any assay.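 Interpretation: 100, growth as untreated; towards 0, rising growth inhibition; 0, no net growth; 0 to -100, cell death. Compounds scoring below 10 were considered active.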 Active and inactive are the calls of the source.

These molecules were tested on SN12C renal (assay: NCI-60 one-dose screen, 48 h (100 = growth as untreated, 0 = no growth, -100 = all killed)). Settings: 10 µM unless noted.

Row | SMILES | growth
1 | CC(C)CNC(=O)c1ccccc1C(=O)NC1(C(=O)NCC(C)C)CCCC1 | 99.8% (inactive) and 107% (inactive)
2 | CN(C)c1ccc(C(Cc2ccc3ccccc3n2)Cc2ccc3ccccc3n2)cc1 | 48.7% (inactive) and 81.6% (inactive)
3 | Cc1ccc(S(=O)(=O)Nc2ccc3cc([N+](=O)[O-])ccc3c2[N+](=O)[O-])cc1 | 74.7% (inactive) and 91.6% (inactive)
4 | NS(=O)(=O)c1cc2c(cc1Cl)NC(C(Cl)Cl)NS2(=O)=O (stereo not given) | 93.2% (inactive) and 103% (inactive)
5 | c1ccc2c(CC3=NCCN3)cccc2c1 | 103% (inactive) and 107% (inactive)
6 | Clc1ccc(NC(Nc2ccc(Cl)cc2)C(Cl)(Cl)Cl)cc1 | 84% (inactive) and 111% (inactive)
7 | CCOc1ccc2c(S(=O)(=O)O)cccc2c1[N+](=O)[O-] | 106% (inactive) and 103% (inactive)
8 | CCN(CC)CCCC(C)N(Cc1ccccc1)CC(O)c1ccc(Cl)cc1 (stereo not given) | 100% (inactive) and 104% (inactive)
9 | Cn1cnc([N+](=O)[O-])c1Sc1ncnc2nc[nH]c12 | 75.8% (inactive) and 83.2% (inactive)
10 | Nc1nc2ncc(CNc3ccc(C(=O)N[C@@H](CCc4nn[nH]n4)C(=O)O)cc3)nc2c(=O)[nH]1 | 109% (inactive) and 98.2% (inactive)
11 | O=S1(=O)CC(Br)C(Br)C1 (stereo not given) | 93.2% (inactive) and 88.3% (inactive)
12 | CN(C)c1ccc2nc3ccc(N)cc3[n+](-c3ccccc3)c2c1 | 6.72% (active) and -36.4% (active)

What follows are molecules tested on UO-31 renal in the same assay as above. Settings: 10 µM unless noted.

Row | SMILES | growth
13 | COc1cc2c(c(OC)c1OC)-c1ccc(OC)c(=O)cc1[C@@H](NC(C)=O)CC2 | 35.8% (inactive) and 44% (inactive) and 21.2% (inactive)
14 | CCN(CC)CCCC(CNc1ccnc2cc(Cl)ccc12)c1ccc(Cl)cc1 (stereo not given) | -91.5% (active) and -65.7% (active)
15 | N#CCCOc1ccccc1 | 92.8% (inactive)
16 | COc1ccc(/C(C#N)=C/c2ccccn2)cc1 | 95.5% (inactive) and 98.9% (inactive)
17 | CCN(CC)C(=S)SSC(=S)N(CC)CC | 63.3% (inactive) and 90.7% (inactive)
18 | Nc1ccc(N=Nc2ccc(S(=O)(=O)O)cc2)cc1S(=O)(=O)O | 81.4% (inactive) and 93.4% (inactive)
19 | CCN(CC)CCOc1ccc2c(c1)C(=O)c1cc(OCCN(CC)CC)ccc1-2 | 59.6% (inactive) and 4.32% (active)
20 | O=C1OC2(c3ccccc31)c1ccc(O)c(O)c1Oc1c2ccc(O)c1O | 90.2% (inactive) and 87.8% (inactive)
21 | O=S(=O)(Nc1ccccc1)C1CCCCC1 | 77.2% (inactive) and 88.3% (inactive)
22 | CCNC(=O)Nc1ccc(-c2nc3c(c(N4CCOC[C@@H]4C)n2)CCN(C2COC2)C3)cc1 | 21.8% (inactive) and -6.18% (active)
23 | CC(C)Cc1ccc(C(C)C(=O)NCc2ccc(Cn3c(=O)sn(CCCCl)c3=O)cc2)cc1 (stereo not given) | 77% (inactive) and -100% (active)
24 | OCc1ccccn1 | 97.9% (inactive)
25 | Nc1ncnc2c1ncn2C1CC(O)C(CO)O1 (stereo not given) | 89% (inactive) and 88.8% (inactive)
26 | CCCCCCCCCCCCCCCc1cc(O)ccc1N | -59.8% (active) and 20.5% (inactive)
27 | Cc1ccc2nc3c(nc2c1)-c1cccc2cccc-3c12 | 63.1% (inactive)
28 | O=[N+]([O-])c1ccc(/C=N\NC(=S)Nc2ccc(F)cc2)cc1 | 96.9% (inactive) and 102% (inactive)
29 | CCN(CC)C(=O)c1cccnc1 | 116% (inactive)
30 | CN1CCN(CCC=C2c3ccccc3Sc3ccc(S(=O)(=O)N(C)C)cc32)CC1 | 36.7% (inactive) and 56.9% (inactive)
31 | Oc1nc(NCCc2ccccc2)sc1/C=C1\C=Nc2ncccc21 | 36.6% (inactive) and 25.2% (inactive)

Row | SMILES | growth
32 | COc1cc2nc(N3CCN(C(=O)C4COc5ccccc5O4)CC3)nc(N)c2cc1OC (stereo not given) | 94.5% (inactive) and 98.7% (inactive) and 85% (inactive)
33 | c1ccc2cc(C[n+]3ccn(Cc4ccc5ccccc5n4)c3)ccc2c1 | 98% (inactive) and 86.4% (inactive)
34 | COc1ccc(Cn2c(NCCN=C(N)N)nc(=O)n(Cc3ccc(F)cc3)c2=O)cc1 | 77.7% (inactive) and 75.3% (inactive)
35 | O=C(N/N=C/c1cccc2ccccc12)C1CC1 | 90.1% (inactive) and 102% (inactive)
36 | CC(C)CNC(=O)c1ccccc1C(=O)NC1(C(=O)NCC(C)C)CCCC1 | 83.5% (inactive) and 86.1% (inactive)
37 | Cn1c(=O)n(-c2ccc(C(C)(C)C#N)cc2)c2c3cc(-c4cnc5ccccc5c4)ccc3ncc21 | -14.7% (active) and -16.6% (active)
38 | CN(C)c1ccc(C(Cc2ccc3ccccc3n2)Cc2ccc3ccccc3n2)cc1 | 2.9% (active) and 56.3% (inactive)
39 | Cc1ccc(S(=O)(=O)Nc2ccc3cc([N+](=O)[O-])ccc3c2[N+](=O)[O-])cc1 | 47.1% (inactive) and 58.1% (inactive)
40 | NS(=O)(=O)c1cc2c(cc1Cl)NC(C(Cl)Cl)NS2(=O)=O (stereo not given) | 90.7% (inactive) and 87.4% (inactive)
41 | Nc1ccccc1Nc1ccccc1 | 45.3% (inactive) and 49.6% (inactive)
42 | c1ccc2c(CC3=NCCN3)cccc2c1 | 97.6% (inactive) and 98.7% (inactive)
43 | Clc1ccc(NC(Nc2ccc(Cl)cc2)C(Cl)(Cl)Cl)cc1 | 25.5% (inactive) and 75.1% (inactive)
44 | CCOc1ccc2c(S(=O)(=O)O)cccc2c1[N+](=O)[O-] | 71.5% (inactive) and 79.1% (inactive)
45 | CCN(CC)CCCC(C)N(Cc1ccccc1)CC(O)c1ccc(Cl)cc1 (stereo not given) | 94.7% (inactive) and 90.9% (inactive)
46 | Cn1cnc([N+](=O)[O-])c1Sc1ncnc2nc[nH]c12 | 63.4% (inactive) and 69% (inactive)
47 | Nc1nc2ncc(CNc3ccc(C(=O)N[C@@H](CCc4nn[nH]n4)C(=O)O)cc3)nc2c(=O)[nH]1 | 89.7% (inactive) and 89.8% (inactive)
48 | Oc1c(Cl)cc(Cl)cc1Sc1cc(Cl)cc(Cl)c1O | 73.2% (inactive) and 36.9% (inactive) and 85.2% (inactive)
49 | O=S1(=O)CC(Br)C(Br)C1 (stereo not given) | 64.9% (inactive) and 77% (inactive)
50 | CN(C)c1ccc2nc3ccc(N)cc3[n+](-c3ccccc3)c2c1 | 62.1% (inactive) and 31% (inactive)
